Reference: PubChem BioAssay
The source made the active and inactive calls.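 Rule for the calls, unless noted: active = inhibition at or above 50% at 10 µM; inactive = inhibition below 50%.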

Legend:
[1] = inhibitors of TNFa-induced NFkB p65 translocation, primary screen, imaging, HUVEC, MLSMR starter and 10KST1 sets (AID 438;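 active = inhibition above 20% together with a positive visual image hit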;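 note: compound added about 3h40 before a 20 min TNFalpha stimulation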;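 for inhibition: signal is the nuclear over cytoplasmic p65 intensity ratio per well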); details: HUVEC TNFa-induced p65 nuclear translocation; cell count: measured here: nuclei count (cytotoxicity indicator), at 2.08 µM; inhibition: at 2 µM, stronger effect = higher value, 0% TNFa-plus-vehicle, 100% no-TNFa wells
[2] = reduction of polyQ htt aggregates in cells – imaging, exon1htt(103Q)mCFP cells, high-content imaging, primary screen (AID 483;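 active = visual image review flags a hit and inhibition of aggregation exceeds 20%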;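 note: compound exposure lasted 3 days before fixation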;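 for nuclei count: percent of the per-plate median nuclei count of sample wells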); details: exon1htt(103Q)mCFP cell line, aggregate imaging, at 2 µM; inhibition of aggregation: stronger effect = higher value; nuclei count: measured here: cell count, toxicity
[3] = endothelial E-selectin expression blockers – imaging, HUVEC, immunofluorescence, MLSMR starter and 10KST1 sets, primary screen (AID 487;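 active = visually confirmed hit in the image check and inhibition above 20%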;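 for inhibition: signal is fraction of cell area covered by stained E-selectin grains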;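 for nuclei count: 100% = median nuclei count of all wells on the same plate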); details: HUVEC TNFalpha-induced E-selectin immunofluorescence imaging, at 2 µM; inhibition: stronger effect = higher value; nuclei count: measured here: cell number, toxicity
[4] = molecular target: Voltage-gated potassium channel subunit beta-2 (Rattus norvegicus) (UniProt P62483); test: inhibitors of rat Kvbeta2 reductase activity – biochemical, NADPH fluorescence, primary screen (AID 622;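 active = fluorescence slope higher than the sample average by over 3 SD, cut at about -0.22 in these data, passing the limit was not always enough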;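 note: slope of raw intensity against log time taken from 70 to 1610 s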); details: recombinant KvBeta, 4-cyanobenzaldehyde reduction, at 10 µM, stronger effect = higher value
[5] = molecular target: Voltage-gated potassium channel subunit beta-2 (Rattus norvegicus) (UniProt P62483); test: enhancers of rat Kvbeta2 NADPH turnover – biochemical, NADPH fluorescence, primary screen (AID 623;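 active = NADPH fluorescence slope more negative than the mean of all samples by about 3 SD, 99.7% confidence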;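 note: fluorescence intensity change per second fitted from 20 to 320 s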); details: Recombinant KvBeta, NADPH fluorescence decrease slope, 10 min; at 10 µM; stronger effect = lower value
[6] = molecular target: Alpha-2C adrenergic receptor (Homo sapiens) (UniProt P18825); test: compounds altering alpha2C-coupled GIRK flux – cell-based, HEK293 alpha2C/GIRK1/2, thallium flux, primary screen (AID 624;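 active = fluorescence slope after compound addition differing from the mean of all screened samples at 99.7% confidence, in either direction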;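 note: slope of fluorescence ratio to pre-addition baseline per second over 15 to 24 s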); details: thallium flux BTC fluorescence, at 10 µM, actives lie on both sides
[7] = blockers of RIG-like receptor reporter activation – cell-based, Sendai virus stimulus, luciferase, 10K MLSCN set, TLR/RLR signaling modifier project, primary screen (AID 602276); details: HEK293 RL24 IRF3 luciferase reporter, at 10 µM, stronger effect = higher value;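 note: firefly luciferase from ISG56 promoter only with Renilla not read in this screen; 0% = Sendai virus plus DMSO and 100% = medium plus DMSO without virus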
[8] = TLR3 IRF3 reporter activation blockers – cell-based, poly I:C stimulus, luciferase, 10K MLSCN set, primary screen (AID 602277;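 active = inhibition of the reporter signal at or above 50%; inactive = inhibition below 50%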); details: HEK293-TLR3 RL24 IRF3 luciferase reporter, at 10 µM, stronger effect = higher value

Chain of Voltage-gated potassium channel subunit beta-2 (Rattus norvegicus) (P62483 whole entry, looked up): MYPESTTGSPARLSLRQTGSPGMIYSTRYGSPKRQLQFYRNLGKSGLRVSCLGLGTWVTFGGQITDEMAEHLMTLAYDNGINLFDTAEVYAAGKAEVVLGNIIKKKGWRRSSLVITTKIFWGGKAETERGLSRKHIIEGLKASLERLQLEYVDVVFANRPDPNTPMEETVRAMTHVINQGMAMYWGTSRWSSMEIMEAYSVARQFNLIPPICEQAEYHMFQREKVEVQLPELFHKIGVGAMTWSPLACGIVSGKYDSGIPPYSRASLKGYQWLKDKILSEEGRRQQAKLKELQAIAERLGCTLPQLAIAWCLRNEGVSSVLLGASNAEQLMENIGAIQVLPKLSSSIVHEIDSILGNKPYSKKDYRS
Chain of Alpha-2C adrenergic receptor (Homo sapiens) (P18825 whole entry, looked up): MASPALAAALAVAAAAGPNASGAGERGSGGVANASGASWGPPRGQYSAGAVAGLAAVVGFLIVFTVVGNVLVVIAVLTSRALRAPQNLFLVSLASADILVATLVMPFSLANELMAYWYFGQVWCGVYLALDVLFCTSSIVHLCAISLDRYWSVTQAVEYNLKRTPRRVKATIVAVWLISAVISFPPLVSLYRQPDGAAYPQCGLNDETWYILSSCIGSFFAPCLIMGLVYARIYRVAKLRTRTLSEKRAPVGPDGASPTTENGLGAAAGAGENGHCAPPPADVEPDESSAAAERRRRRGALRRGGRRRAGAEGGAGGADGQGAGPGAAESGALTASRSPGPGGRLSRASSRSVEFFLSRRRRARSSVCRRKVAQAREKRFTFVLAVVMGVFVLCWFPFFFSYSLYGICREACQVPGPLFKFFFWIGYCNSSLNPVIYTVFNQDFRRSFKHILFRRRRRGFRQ

Row | Structure (SMILES) | cell count [1] | inhibition [1] | inhibition of aggregation [2] | nuclei count [2] [%] | inhibition [3] | nuclei count [3] [%] | fluorescence slope [4] | NADPH fluorescence slope [5] | slope [6] | inhibition [7] | inhibition [8]
1 | CCn1nnc(NC(=O)c2ccccc2Br)n1 | 229 | 10.3% (inactive) | 6.4% (inactive) | 66 | 12.4% (inactive) | 95.4 | -0.385 (inactive) | -5.5e-05 (inactive) | 0.00604 (inactive) | -19.8% (inactive) | -39.6% (inactive)
2 | COC(=O)CCSCc1cn2cc(Cl)ccc2n1 | 373 | 2.8% (inactive) | -26.9% (inactive) | 103 | -85.2% (inactive) | 112 | -0.509 (inactive) | -1.7e-05 (inactive) | 0.00629 (inactive) | 18.6% (inactive) | 56.9% (active)
3 | CCn1c(SCC(=O)Nc2cccc(C)c2)nc2c(c1=O)SC(C)C2 (stereo not drawn) | 576 | -3.4% (inactive) | 40.7% (inactive) | 85.6 | -11.7% (inactive) | 86 | -0.537 (inactive) | -4.6e-05 (inactive) | 0.00615 (inactive) | 12.1% (inactive) | 25.9% (inactive)
4 | COC(=O)C(CC(C)C)NC(=O)CSc1nc(-c2ccccc2)c(C#N)c(=O)[nH]1 (stereo not drawn) | 467 | -10.9% (inactive) | -13% (inactive) | 64.5 | -3.8% (inactive) | 81.7 | -0.402 (inactive) | -0.000101 (inactive) | 0.0059 (inactive) | 15.4% (inactive) | 28.8% (inactive)
5 | Nc1nc(SCc2ccc(Cl)cc2Cl)n[nH]1 | 352 | -1.7% (inactive) | -21.4% (inactive) | 97.6 | -161% (inactive) | 124 | -0.387 (inactive) | -4.5e-05 (inactive) | 0.00474 (inactive) | -12% (inactive) | -30.1% (inactive)
6 | CC1CCCN(C(=O)c2cc3c(-c4ccc(Cl)cc4)nn(C)c3s2)C1 (stereo not drawn) | 749 | -1.7% (inactive) | -30.1% (inactive) | 104 | -30.2% (inactive) | 111 | -0.607 (inactive) | -5.2e-06 (inactive) | 0.00725 (inactive) | 7.9% (inactive) | 45.2% (inactive)
7 | CCOC(=O)Cn1c2c(c(=N)c3ccccc31)CCC2 | 565 | -7.1% (inactive) | -0.7% (inactive) | 106 | 2% (inactive) | 103 | -0.623 (inactive) | -3.1e-05 (inactive) | 0.00442 (inactive) | 16% (inactive) | 20.3% (inactive)
8 | O=C1C(Cl)=C(N2CCOCC2)C(=O)N1CCc1ccccc1 | 373 | 2.8% (inactive) | -26.1% (inactive) | 97.1 | -20.9% (inactive) | 94.6 | -0.356 (inactive) | -8.5e-06 (inactive) | 0.0076 (inactive) | -18.6% (inactive) | -16.7% (inactive)
9 | CCN(CC)c1ccc(-c2c(C#N)c(N)nc(OC)c2C#N)cc1 | 426 | -3.8% (inactive) | -21% (inactive) | 112 | -13.4% (inactive) | 113 | -0.0839 (inactive) | 5.4e-06 (inactive) | 0.00577 (inactive) | -0.552% (inactive) | 18.3% (inactive)
10 | COc1ccc(C/C(N)=N/n2cnnc2)cc1Cl | 356 | -3.8% (inactive) | -13.5% (inactive) | 99.1 | -14.7% (inactive) | 107 | -0.447 (inactive) | -3.3e-05 (inactive) | 0.00222 (inactive) | 6.09% (inactive) | 35.6% (inactive)
11 | COc1ccc(C)cc1NC(=O)C1CCN(S(=O)(=O)c2cccc3cccnc23)CC1 | 539 | -6.5% (inactive) | 13.2% (inactive) | 76.6 | -6.8% (inactive) | 106 | -0.535 (inactive) | -4.1e-05 (inactive) | 0.00559 (inactive) | 14.3% (inactive) | 30.4% (inactive)
12 | CCOC(=O)C(C(=O)OCC)C(C)C#CCN1CCCCC1 (stereo not drawn) | 325 | -1.3% (inactive) | -11.4% (inactive) | 99.7 | -79.7% (inactive) | 113 | -0.322 (inactive) | -5.7e-05 (inactive) | 0.00551 (inactive) | 16.5% (inactive) | 26.6% (inactive)
13 | Cc1ccccc1Cn1ccc(NC(=O)c2onc(C)c2Cl)n1 | 654 | -1.6% (inactive) | 28.9% (inactive) | 118 | -52.1% (inactive) | 106 | -0.425 (inactive) | -4.5e-05 (inactive) | 0.00472 (inactive) | -15.7% (inactive) | -37% (inactive)
14 | O=C(CSc1nnc(-c2ccccc2F)o1)OCc1ccccc1 | 323 | 8.7% (inactive) | -1.8% (inactive) | 89.1 | -69.6% (inactive) | 99.9 | -0.428 (inactive) | 1.9e-05 (inactive) | 0.00527 (inactive) | 4.91% (inactive) | 34.1% (inactive)
15 | Cc1c(C(=O)N2CCOCC2)oc2ccc(S(=O)(=O)N3CCCC3)cc12 | 729 | -14.1% (inactive) | 4.5% (inactive) | 106 | -31.7% (inactive) | 105 | -0.518 (inactive) | -7.1e-05 (inactive) | 0.00624 (inactive) | -1.69% (inactive) | 2.47% (inactive)
16 | O=C(CSc1nnc2ncccn12)N1CCCCCC1 | 673 | 26.6% (active) | 8.3% (inactive) | 106 | -9.5% (inactive) | 82.7 | -0.475 (inactive) | -0.000211 (inactive) | 0.00529 (inactive) | 4.98% (inactive) | 99.3% (active)
17 | CCSCCNC(=O)c1cc(-n2cnnc2)ccc1Cl | 685 | 1.3% (inactive) | -2.3% (inactive) | 97.1 | 24.9% (inactive) | 89.9 | -0.633 (inactive) | -9.8e-06 (inactive) | 0.0037 (inactive) | 16.3% (inactive) | 20.3% (inactive)
18 | CCOc1ccc(C(=O)Nc2ccc(N3CCN(C)CC3)cc2)cc1Br | 434 | 3.4% (inactive) | 0.4% (inactive) | 95.5 | 6.4% (inactive) | 89.5 | -0.571 (inactive) | -3.6e-05 (inactive) | 0.00342 (inactive) | -15.1% (inactive) | -22.4% (inactive)
19 | COP(C)(=O)c1c(C)nn(-c2ccccc2)c1C (stereo not drawn) | 558 | 6.8% (inactive) | -0.1% (inactive) | 95.4 | -11.2% (inactive) | 112 | -0.424 (inactive) | -2.1e-06 (inactive) | 0.00629 (inactive) | 8.87% (inactive) | 37.6% (inactive)
20 | COc1cccc(-n2c(SCC(=O)Nc3cc(C)on3)nc3c([nH]c4ccccc43)c2=O)c1 | 600 | 8% (inactive) | -10.2% (inactive) | 89.7 | -41% (inactive) | 118 | -0.539 (inactive) | -7.7e-06 (inactive) | 0.00757 (inactive) | 24% (inactive) | 28.7% (inactive)
21 | CSC1=C(C#N)C(c2ccc(Cl)cc2)C2=C(CC(C)(C)CC2=O)N1 (stereo not drawn) | 391 | -3.3% (inactive) | 29.1% (inactive) | 81.5 | -5.3% (inactive) | 108 | -0.416 (inactive) | 5.8e-06 (inactive) | 0.00657 (inactive) | 1.71% (inactive) | 24.5% (inactive)
22 | Cc1noc(C)c1CSc1nnc2n(-c3ccccc3)c(=O)c3ccccc3n12 | 342 | -4% (inactive) | 12.7% (inactive) | 85.8 | -27.6% (inactive) | 89.5 | -0.411 (inactive) | -1e-05 (inactive) | 0.00571 (inactive) | 7.36% (inactive) | 20.9% (inactive)
23 | Cc1cc(C)c2c(n1)nn1c(N3CCOCC3)cc(C)nc21 | 503 | -6.3% (inactive) | 5.7% (inactive) | 81.9 | -56.5% (inactive) | 123 | -0.0426 (active) | -2.7e-06 (inactive) | 0.00599 (inactive) | 2.18% (inactive) | 3.21% (inactive)
24 | COc1cccc(N2CCN(Cc3nc(N)nc(Nc4ccccc4)n3)CC2)c1 | 463 | -12.5% (inactive) | 18.2% (inactive) | 84.7 | 44.7% (inactive) | 93.5 | -0.479 (inactive) | -5.8e-06 (inactive) | 0.00543 (inactive) | 0.669% (inactive) | 15.7% (inactive)
25 | COc1cc(C(=O)N2CCC(NC(=O)C(Cc3ccc(C)cc3)NC(C)=O)CC2)cc(OC)c1OC (stereo not drawn) | 666 | -6.1% (inactive) | 22.1% (inactive) | 56.4 | 5.2% (inactive) | 127 | -0.478 (inactive) | -4.4e-05 (inactive) | 0.00562 (inactive) | 1.73% (inactive) | 24.4% (inactive)
26 | Cc1nnc2ccc(N3CCN(c4cccc(C(F)(F)F)c4)CC3)nn12 | 596 | 5.5% (inactive) | -64.5% (inactive) | 32.1 | -68.3% (inactive) | 134 | -0.505 (inactive) | -1.3e-05 (inactive) | 0.00619 (inactive) | 3.49% (inactive) | 11.9% (inactive)
27 | COC(=O)c1ccc(NC(=O)C2CC(=O)N(c3cc(C)ccc3C)C2)cc1 (stereo not drawn) | 504 | 6.6% (inactive) | 8.1% (inactive) | 92.6 | -29.9% (inactive) | 95.1 | -0.587 (inactive) | -9.6e-06 (inactive) | 0.00549 (inactive) | -15.3% (inactive) | -26.3% (inactive)
28 | Cn1cc(C(=O)c2ccc(F)cc2)cc1-c1nc2ccccc2n1C | 357 | -6.3% (inactive) | 23.1% (inactive) | 86.8 | 5.7% (inactive) | 83 | -0.59 (inactive) | -4.1e-05 (inactive) | 0.0041 (inactive) | 3.11% (inactive) | -17.9% (inactive)
